What all share (experiment): DAPPL (digital affinity profiling via proximity ligation, sequencing); 10 mM Tris-HCl pH 7.5, 50 mM NaCl, 1 mM DTT, 4% glycerol, room temperature, 30 min; GST-TFs on glutathione beads, 16-mer random dsDNA library, 0.1% formaldehyde crosslink after washing; high values mean tight binding
For one test, the target named is T1, FEV (Homo sapiens, UniProt Q99581 1-238).
T1 sequence: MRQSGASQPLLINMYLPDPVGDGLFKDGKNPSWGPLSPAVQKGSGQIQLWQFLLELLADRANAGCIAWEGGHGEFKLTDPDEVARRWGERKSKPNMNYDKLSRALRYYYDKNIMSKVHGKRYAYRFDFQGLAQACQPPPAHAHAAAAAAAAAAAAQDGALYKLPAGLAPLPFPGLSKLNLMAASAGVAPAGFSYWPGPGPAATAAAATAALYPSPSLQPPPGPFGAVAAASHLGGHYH
The conditions noted are these: protein: recombinant; tags: N-terminal GST; dsDNA, one strand shown. The procedure, abridged: (§1)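 Beads coated with glutathione captured GST-fused human transcription factors that had been expressed in yeast, and the factors were then given DNA barcodes and pooled with a tag-only sample. The pools were incubated with 200 nmole of a random double-stranded 16-mer DNA library in Tris/NaCl/DTT/glycerol buffer for 30 min at room temperature, washed, crosslinked with 0.1% formaldehyde and proximity-ligated with BsaI/T4 ligase at 37 °C for 1 h. PCR amplification and Illumina NextSeq500 sequencing came last. Binding signal is each hexamer's read frequency for a factor divided by its frequency for the tag-only sample.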

In a further test the target is ETV5 (Homo sapiens, UniProt P41161 1-510). The conditions noted are these: protein: recombinant; tags: N-terminal GST; dsDNA, one strand shown. The procedure, abridged: as §1
Sequence of ETV5 (P41161 whole entry): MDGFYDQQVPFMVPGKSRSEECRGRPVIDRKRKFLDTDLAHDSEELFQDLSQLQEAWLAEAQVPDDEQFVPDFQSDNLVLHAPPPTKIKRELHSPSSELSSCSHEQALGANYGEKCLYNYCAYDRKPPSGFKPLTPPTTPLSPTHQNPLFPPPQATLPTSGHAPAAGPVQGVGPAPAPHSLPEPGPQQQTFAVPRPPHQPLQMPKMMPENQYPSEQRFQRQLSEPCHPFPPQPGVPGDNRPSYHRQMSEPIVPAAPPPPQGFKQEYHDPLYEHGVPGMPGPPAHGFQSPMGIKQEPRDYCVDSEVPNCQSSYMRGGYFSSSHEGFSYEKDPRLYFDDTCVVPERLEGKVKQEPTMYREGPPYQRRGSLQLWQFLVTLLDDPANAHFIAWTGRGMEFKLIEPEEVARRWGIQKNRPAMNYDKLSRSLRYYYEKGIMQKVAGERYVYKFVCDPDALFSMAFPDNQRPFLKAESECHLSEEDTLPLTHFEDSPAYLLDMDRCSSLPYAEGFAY
In the next test the target is HSF1 (Homo sapiens, UniProt Q00613 1-529). The conditions noted are these: protein: recombinant; tags: N-terminal GST; chain copies: 3; dsDNA, one strand shown. The essentials:
as §1

A further test addresses T2, SPIC (Homo sapiens, UniProt Q8N5J4 1-248).
T2 sequence: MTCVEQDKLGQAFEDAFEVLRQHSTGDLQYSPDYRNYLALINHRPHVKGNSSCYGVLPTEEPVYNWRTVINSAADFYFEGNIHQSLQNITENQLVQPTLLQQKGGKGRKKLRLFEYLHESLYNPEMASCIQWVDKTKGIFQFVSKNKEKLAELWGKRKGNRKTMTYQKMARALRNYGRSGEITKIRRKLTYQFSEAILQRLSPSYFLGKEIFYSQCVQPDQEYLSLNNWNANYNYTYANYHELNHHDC
The note with it: protein: recombinant; tags: N-terminal GST; dsDNA, one strand shown. The essentials: as §1

Another test has as its target ELF4 (Homo sapiens, UniProt Q99607 1-663). The note with it: protein: recombinant; tags: N-terminal GST; dsDNA, one strand shown. The essentials:
as §1

For a further test, the target named is T3, ELK4 (Homo sapiens, UniProt P28324-2 1-405).
T3 sequence: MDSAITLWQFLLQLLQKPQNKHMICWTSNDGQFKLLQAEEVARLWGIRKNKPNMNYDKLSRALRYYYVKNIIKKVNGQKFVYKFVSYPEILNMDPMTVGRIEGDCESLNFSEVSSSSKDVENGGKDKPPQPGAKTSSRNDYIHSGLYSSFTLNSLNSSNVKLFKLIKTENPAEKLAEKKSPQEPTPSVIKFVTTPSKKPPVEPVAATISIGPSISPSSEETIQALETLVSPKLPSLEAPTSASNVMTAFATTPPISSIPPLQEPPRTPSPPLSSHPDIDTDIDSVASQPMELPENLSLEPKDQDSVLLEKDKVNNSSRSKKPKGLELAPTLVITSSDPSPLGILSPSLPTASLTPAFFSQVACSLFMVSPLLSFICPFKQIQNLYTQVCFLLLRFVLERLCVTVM
The note with it: protein: recombinant; tags: N-terminal GST; dsDNA, one strand shown. The procedure, abridged:
as §1

The target in the next test is T4, ETV2 (Homo sapiens, UniProt O00321 1-342).
T4 sequence: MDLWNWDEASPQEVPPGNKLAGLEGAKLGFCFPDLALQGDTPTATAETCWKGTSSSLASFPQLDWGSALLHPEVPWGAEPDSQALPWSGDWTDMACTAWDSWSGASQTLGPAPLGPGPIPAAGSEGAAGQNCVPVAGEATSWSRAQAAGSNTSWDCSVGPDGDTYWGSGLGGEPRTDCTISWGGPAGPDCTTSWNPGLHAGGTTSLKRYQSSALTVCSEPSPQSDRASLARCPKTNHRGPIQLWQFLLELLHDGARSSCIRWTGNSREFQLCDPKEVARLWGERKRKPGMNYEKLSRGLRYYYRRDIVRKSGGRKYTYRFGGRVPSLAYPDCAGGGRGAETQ
The note with it: protein: recombinant; tags: N-terminal GST; dsDNA, one strand shown. The procedure, abridged:
as §1

In a further test the target is T5, ELF3 (Homo sapiens, UniProt P78545 1-371).
T5 sequence: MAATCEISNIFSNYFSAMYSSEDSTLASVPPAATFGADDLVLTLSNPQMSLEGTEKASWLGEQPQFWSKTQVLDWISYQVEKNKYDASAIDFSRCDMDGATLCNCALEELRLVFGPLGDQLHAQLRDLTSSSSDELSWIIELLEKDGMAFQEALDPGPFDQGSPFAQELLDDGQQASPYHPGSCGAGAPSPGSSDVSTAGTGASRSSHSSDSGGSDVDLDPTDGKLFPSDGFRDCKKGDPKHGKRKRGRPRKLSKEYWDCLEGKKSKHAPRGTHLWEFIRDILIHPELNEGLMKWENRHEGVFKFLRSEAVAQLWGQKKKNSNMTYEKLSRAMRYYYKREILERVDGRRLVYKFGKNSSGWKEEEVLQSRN
The note with it: protein: recombinant; tags: N-terminal GST; dsDNA, one strand shown. The procedure, abridged:
as §1

In another test the target is CRX (Homo sapiens, UniProt O43186 1-299). The conditions noted are these: protein: recombinant; tags: N-terminal GST; dsDNA, one strand shown. The procedure, abridged:
as §1

In another test the target is ETV1 (Homo sapiens, UniProt P50549 1-477). The note with it: protein: recombinant; tags: N-terminal GST; dsDNA, one strand shown. The procedure, abridged: as §1
Sequence of ETV1 (P50549 whole entry): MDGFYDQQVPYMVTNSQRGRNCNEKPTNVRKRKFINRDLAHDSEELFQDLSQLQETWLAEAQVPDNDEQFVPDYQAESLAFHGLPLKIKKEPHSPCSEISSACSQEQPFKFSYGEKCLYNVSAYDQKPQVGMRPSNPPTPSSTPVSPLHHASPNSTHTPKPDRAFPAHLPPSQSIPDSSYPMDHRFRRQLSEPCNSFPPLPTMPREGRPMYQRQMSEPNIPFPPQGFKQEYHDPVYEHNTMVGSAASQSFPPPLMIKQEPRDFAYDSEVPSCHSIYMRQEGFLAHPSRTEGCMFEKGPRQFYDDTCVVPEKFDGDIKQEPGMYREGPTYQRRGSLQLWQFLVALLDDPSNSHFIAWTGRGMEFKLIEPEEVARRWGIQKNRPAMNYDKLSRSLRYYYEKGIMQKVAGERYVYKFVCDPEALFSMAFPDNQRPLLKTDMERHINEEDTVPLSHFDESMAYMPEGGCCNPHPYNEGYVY
For another test, the target named is T6, ERF (Homo sapiens, UniProt P50548 1-548).
T6 sequence: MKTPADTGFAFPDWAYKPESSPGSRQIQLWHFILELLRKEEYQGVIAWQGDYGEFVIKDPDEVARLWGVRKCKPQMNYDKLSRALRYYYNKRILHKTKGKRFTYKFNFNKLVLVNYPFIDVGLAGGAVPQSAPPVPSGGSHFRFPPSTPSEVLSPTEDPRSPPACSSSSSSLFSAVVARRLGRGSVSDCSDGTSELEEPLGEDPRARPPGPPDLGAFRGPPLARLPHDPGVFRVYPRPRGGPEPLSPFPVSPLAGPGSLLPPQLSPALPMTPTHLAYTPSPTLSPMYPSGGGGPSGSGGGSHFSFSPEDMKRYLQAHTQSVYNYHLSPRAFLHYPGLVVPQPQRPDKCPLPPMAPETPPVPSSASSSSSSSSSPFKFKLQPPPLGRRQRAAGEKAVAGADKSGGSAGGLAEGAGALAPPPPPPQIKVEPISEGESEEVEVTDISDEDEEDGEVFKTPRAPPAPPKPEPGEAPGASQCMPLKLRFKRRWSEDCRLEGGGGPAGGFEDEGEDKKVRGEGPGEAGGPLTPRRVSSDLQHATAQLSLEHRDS
The conditions noted are these: protein: recombinant; tags: N-terminal GST; dsDNA, one strand shown. The essentials: as §1

For another test, the target named is T7, ETV3L (Homo sapiens, UniProt Q6ZN32 1-361).
T7 sequence: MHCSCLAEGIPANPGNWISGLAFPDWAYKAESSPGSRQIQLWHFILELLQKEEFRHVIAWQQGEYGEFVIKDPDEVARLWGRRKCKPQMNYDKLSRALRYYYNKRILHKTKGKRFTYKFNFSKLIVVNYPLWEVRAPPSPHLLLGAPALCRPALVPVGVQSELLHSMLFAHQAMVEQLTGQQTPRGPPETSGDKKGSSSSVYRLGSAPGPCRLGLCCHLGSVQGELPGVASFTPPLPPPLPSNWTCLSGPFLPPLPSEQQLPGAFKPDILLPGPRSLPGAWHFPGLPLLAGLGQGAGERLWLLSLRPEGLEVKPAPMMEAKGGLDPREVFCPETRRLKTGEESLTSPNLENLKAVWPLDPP
The conditions noted are these: protein: recombinant; tags: N-terminal GST; dsDNA, one strand shown. The procedure, abridged:
as §1

The target of another test is T8, ETS2 (Homo sapiens, UniProt P15036 1-469).
T8 sequence: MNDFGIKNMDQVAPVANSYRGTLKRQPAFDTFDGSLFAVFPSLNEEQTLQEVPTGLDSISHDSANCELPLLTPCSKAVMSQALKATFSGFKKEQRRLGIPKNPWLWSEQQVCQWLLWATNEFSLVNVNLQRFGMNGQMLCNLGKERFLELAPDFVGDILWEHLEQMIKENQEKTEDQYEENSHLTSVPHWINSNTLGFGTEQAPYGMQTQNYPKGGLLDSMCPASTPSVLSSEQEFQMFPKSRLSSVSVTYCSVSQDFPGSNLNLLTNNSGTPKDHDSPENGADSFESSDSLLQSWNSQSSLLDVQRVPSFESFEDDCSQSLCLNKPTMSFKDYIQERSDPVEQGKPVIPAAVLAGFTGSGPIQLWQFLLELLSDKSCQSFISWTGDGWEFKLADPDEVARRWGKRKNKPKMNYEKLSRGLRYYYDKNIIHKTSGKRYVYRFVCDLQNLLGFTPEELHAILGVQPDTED
The note with it: protein: recombinant; tags: N-terminal GST; dsDNA, one strand shown. The procedure, abridged:
as §1

A further test deals with T9, SPDEF (Homo sapiens, UniProt O95238 1-335).
T9 sequence: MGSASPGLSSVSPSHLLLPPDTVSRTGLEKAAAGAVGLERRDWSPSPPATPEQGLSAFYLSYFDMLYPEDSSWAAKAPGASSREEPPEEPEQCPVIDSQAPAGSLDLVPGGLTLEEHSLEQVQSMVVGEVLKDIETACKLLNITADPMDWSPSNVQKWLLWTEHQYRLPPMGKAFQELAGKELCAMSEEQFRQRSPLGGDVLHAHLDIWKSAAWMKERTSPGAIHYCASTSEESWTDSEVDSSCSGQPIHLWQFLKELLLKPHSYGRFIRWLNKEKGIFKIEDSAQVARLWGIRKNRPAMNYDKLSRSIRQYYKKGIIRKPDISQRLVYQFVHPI
The note with it: protein: recombinant; tags: N-terminal GST; dsDNA, one strand shown. The essentials:
as §1

Another test deals with T10, ETV7 (Homo sapiens, UniProt Q9Y603 1-341).
T10 sequence: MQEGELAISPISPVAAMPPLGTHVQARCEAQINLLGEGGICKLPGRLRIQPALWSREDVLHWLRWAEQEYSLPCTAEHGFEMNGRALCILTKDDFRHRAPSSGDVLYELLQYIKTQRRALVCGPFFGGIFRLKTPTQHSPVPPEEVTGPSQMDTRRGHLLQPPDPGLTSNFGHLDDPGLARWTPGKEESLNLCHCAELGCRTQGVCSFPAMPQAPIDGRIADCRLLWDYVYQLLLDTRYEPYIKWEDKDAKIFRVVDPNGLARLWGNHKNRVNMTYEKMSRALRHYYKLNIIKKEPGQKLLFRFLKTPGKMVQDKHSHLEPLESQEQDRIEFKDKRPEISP
The note with it: protein: recombinant; tags: N-terminal GST; dsDNA, one strand shown. The procedure, abridged:
as §1

A further test addresses T11, ELF5 (Homo sapiens, UniProt Q9UKW6-2 1-255).
T11 sequence: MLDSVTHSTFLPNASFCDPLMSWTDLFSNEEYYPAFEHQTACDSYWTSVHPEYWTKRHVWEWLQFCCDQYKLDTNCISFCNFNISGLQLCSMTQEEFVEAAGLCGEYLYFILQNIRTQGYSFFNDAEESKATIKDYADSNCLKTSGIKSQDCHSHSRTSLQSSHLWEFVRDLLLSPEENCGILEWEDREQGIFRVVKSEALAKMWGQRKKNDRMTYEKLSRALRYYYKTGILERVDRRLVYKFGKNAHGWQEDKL
The note with it: protein: recombinant; tags: N-terminal GST; dsDNA, one strand shown. The essentials: as §1

The next test addresses T12, ETV3 (Homo sapiens, UniProt P41162-2 1-143).
T12 sequence: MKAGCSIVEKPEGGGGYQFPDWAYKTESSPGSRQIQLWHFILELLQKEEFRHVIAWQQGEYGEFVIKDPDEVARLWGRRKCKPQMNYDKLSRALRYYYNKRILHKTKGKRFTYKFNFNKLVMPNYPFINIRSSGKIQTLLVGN
The note with it: protein: recombinant; tags: N-terminal GST; dsDNA, one strand shown. The essentials:
as §1

In another test the target is ETV6 (Homo sapiens, UniProt P41212 1-452). The note with it: protein: recombinant; tags: N-terminal GST; dsDNA, one strand shown. The procedure, abridged: as §1
Sequence of ETV6 (P41212 whole entry): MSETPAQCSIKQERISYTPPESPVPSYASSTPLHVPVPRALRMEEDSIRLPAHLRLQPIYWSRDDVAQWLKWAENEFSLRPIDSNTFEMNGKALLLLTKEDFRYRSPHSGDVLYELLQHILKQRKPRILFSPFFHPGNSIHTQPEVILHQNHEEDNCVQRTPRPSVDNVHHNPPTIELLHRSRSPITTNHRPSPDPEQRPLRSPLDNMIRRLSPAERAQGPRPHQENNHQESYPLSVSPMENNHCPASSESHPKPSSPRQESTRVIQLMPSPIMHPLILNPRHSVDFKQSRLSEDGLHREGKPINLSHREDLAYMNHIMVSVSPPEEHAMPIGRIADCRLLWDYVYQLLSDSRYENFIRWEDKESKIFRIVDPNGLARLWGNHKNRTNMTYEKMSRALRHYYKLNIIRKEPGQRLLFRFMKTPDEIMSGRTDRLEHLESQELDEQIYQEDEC

Here are results for one sequence from paper PMC7862700, “An all-to-all approach to the identification of sequence-specific readers for epigenetic DNA modifications on cytosine”.

Sequence of CRX (O43186 whole entry): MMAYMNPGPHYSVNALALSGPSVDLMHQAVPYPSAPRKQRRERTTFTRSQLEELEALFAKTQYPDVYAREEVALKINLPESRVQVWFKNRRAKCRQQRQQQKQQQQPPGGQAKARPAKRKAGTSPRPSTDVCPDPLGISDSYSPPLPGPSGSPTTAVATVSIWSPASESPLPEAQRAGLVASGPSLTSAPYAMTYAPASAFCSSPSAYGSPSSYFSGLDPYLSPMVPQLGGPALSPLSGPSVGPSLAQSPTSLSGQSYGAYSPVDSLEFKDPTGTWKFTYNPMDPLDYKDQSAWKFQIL
Sequence of HSF1 (Q00613 whole entry): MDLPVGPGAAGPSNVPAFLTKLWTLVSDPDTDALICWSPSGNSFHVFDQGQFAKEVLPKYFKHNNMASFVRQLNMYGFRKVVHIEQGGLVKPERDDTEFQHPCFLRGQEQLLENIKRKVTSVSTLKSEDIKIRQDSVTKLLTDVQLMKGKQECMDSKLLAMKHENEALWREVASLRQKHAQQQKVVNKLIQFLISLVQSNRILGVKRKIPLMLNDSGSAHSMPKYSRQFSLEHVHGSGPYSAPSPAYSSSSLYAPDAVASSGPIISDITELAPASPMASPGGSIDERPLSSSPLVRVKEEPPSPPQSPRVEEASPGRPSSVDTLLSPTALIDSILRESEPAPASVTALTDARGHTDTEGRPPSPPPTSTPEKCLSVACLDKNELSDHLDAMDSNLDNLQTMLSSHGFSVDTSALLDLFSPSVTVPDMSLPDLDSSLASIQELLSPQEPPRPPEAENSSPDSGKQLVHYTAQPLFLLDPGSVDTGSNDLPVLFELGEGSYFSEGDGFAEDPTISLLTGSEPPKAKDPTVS
Sequence of ELF4 (Q99607 whole entry): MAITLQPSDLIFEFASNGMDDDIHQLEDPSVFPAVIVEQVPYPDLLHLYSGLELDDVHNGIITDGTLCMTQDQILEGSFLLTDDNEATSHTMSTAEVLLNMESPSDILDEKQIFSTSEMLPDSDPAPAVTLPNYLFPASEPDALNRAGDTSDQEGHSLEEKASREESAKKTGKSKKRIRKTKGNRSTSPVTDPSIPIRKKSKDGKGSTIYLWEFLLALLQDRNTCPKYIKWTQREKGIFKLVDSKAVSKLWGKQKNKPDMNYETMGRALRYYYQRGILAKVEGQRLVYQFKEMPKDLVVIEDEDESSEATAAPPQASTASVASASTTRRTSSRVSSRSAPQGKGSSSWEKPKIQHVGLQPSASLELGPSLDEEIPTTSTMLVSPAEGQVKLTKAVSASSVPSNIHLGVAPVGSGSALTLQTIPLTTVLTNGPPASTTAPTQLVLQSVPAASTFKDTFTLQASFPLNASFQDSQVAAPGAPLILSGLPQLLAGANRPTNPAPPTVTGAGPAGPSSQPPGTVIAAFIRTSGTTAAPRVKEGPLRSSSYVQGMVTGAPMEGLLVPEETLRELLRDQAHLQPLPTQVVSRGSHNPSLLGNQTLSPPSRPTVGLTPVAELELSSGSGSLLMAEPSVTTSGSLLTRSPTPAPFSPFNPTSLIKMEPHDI

Regarding TGACCC, the binding signal in the test with FEV was 1.46 fold enrichment (6-mer frequency, TF over GST control); in the test with ETV5 it was 1.41 fold enrichment (6-mer frequency, TF over GST control); in the test with HSF1, 1.1 fold enrichment (6-mer frequency, TF over GST control); with SPIC, 1.24 fold enrichment (6-mer frequency, TF over GST control); in the test with ELF4 it was 1.48 fold enrichment (6-mer frequency, TF over GST control); in the test with ELK4, 1.39 fold enrichment (6-mer frequency, TF over GST control). Besides, the binding signal with ETV2 was 1.56 fold enrichment (6-mer frequency, TF over GST control); with ELF3 it was 1.37 fold enrichment (6-mer frequency, TF over GST control); with CRX, 1.13 fold enrichment (6-mer frequency, TF over GST control); in the test with ETV1, 1.25 fold enrichment (6-mer frequency, TF over GST control); with ERF, 1.4 fold enrichment (6-mer frequency, TF over GST control); with ETV3L, 1.3 fold enrichment (6-mer frequency, TF over GST control). The binding signal is 1.38 fold enrichment (6-mer frequency, TF over GST control) with ETS2; 1.49 fold enrichment (6-mer frequency, TF over GST control) in the test with SPDEF; 1.4 fold enrichment (6-mer frequency, TF over GST control) in the test with ETV7; 1.4 fold enrichment (6-mer frequency, TF over GST control) in the test with ELF5; 1.39 fold enrichment (6-mer frequency, TF over GST control) with ETV3; 1.28 fold enrichment (6-mer frequency, TF over GST control) with ETV6.
